Results taken from the supplement of paper PMC10681739.

What follows are sequences tested against T1, ETS1 (UniProt P14921) (assay: ETS1 binding intensity (PBM fluorescence) in presence of RUNX1, normalised to ETS1-only experiment (arbitrary fluorescence units); higher = stronger binding). Conditions: ETS1 concentration 1 nM; RUNX1 concentration 25 nM.
T1 sequence: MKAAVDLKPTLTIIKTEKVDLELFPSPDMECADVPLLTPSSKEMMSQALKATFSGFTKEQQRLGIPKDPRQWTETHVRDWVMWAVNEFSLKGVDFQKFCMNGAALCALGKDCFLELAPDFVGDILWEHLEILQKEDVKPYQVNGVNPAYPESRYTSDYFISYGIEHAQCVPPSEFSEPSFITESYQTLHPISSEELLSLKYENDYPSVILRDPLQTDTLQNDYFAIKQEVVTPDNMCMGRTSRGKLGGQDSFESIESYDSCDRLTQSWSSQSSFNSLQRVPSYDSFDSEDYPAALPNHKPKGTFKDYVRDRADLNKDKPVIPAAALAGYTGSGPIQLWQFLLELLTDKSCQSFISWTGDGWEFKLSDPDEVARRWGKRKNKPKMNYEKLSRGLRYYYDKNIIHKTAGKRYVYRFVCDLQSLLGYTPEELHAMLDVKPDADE
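Wherever RUNX1 binding intensity (PBM fluorescence) in presence of ETS1, normalised to RUNX1-only experiment is given: Full-length recombinant human ETS1 or RUNX1 bound to double-stranded 36-bp genomic probes on microarrays, detected by protein-specific primary antibody and Alexa488 secondary, spot fluorescence as median of four replicate spots.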

Sequence | ETS1 binding intensity
GGGCAGCAGCAGACCGGAAACCACAGCCGACTAAGA | 29500
AAACAGGAAATCACAGCAGCGTTGCGGAGTGGAGCA | 1110
GGGCTATTGTTTCCTCCCCCATGTGACCACAGCCTC | 776
CCGCTTCCGGCCTTCGCCCGGCTTACCCGCGTCGCA | 1740
TTGAGGGGAAGGGGAGGAAGTGGTCATTGGAACTTG | 3150
GCCTGAAGGACTTCCGGGAACCGCAAAGCACGGTGT | 3510
GTATGGGAAGTGATCTGGCTGCAAACCGCAAGAGAG | 2730
ACACCCCAGGCAGGATGTGGTAGGGGTTGCCCCAGA | 5030
TGGCTTTGCAGAAGGAAGCTGTGGTTTCTGGTCTTC | 3340
TTGTCACGTCCGGCACGCCGCGAACCGCAAGGAACC | 1800
ACTTGACTTCCTGTGGGGTGTGTGGTGTCTGCACTT | 901
TGGGAACTTCCTGTGGAGGAGTGCATTGTGGGACTT | 726
CAGGCCTTTCCTGCTATCGTTTGTGGTTTGAGCAGT | 1120
ACTGCTTGATTTTCAGGAAGTGGTAAAGTGGCAGGT | 9050
GCGGAGCGAGCGGCCGGATGCGGTCACCATAGAGAC | 25200
ACCATAAGGACCGGAAGCAGAGACCACACTGGTGCT | 12600
AAAACAAGGACTTCCGCCTCCCTGCGGTCCCTCCCC | 2730
CAGCAAAAGGCAGGATGTGGTTAAAACTGTGCTCTG | 29000
GCTAAGGTGAAAGGAAGTGGGTTTTGTCTTTTTTTT | 4150

These sequences were tested against RUNX1 (UniProt Q01196) (assay: RUNX1 binding intensity (PBM fluorescence) in presence of ETS1, normalised to RUNX1-only experiment (arbitrary fluorescence units); higher = stronger binding). Conditions: RUNX1 concentration 2 nM; ETS1 concentration 25 nM.
Experimental: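 Cooperative gcPBM on 36-bp genomic probes with neighbouring ETS1 and RUNX1 sites. Recombinant human RUNX1 (2 nM) was incubated alone or with ETS1 (25 nM) and detected with anti-RUNX1 antibody plus Alexa488 secondary. Values are medians over 4 replicate spots; the RUNX1+ETS1 data were normalised to the RUNX1-only data. The probes sit in constant array flanks that are not printed.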

Chain of RUNX1 (Q01196 whole entry): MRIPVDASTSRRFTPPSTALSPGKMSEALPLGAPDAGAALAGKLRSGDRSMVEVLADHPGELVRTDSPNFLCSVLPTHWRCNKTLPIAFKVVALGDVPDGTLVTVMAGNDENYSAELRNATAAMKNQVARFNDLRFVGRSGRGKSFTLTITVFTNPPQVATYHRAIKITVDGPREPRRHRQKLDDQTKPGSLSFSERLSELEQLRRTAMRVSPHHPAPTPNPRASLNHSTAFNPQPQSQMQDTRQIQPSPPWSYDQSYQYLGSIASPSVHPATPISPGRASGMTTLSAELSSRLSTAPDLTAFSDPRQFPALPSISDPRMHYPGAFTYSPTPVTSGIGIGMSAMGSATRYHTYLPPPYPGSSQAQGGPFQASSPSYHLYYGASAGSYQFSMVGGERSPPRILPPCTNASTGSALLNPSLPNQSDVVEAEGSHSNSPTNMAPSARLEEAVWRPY

Sequence | RUNX1 binding intensity
GTGAATGAGGGGGAAGGAAGTGGTTTGGAAAAATAC | 962
ACATTCTTCCGGTTGGACCTCCGCGGTCAGCGCTGT | 3220
TTTCACTTCCGGCATGTTTTTCACCCACAGGGATAT | 2750
CAGGGCACCTCCTACTTCCCCCCGCAGATAACTACC | 906
GGTAAAGCAACAGGATGTGGGTGTCTGACTTACAAT | 1790
CCGGGTAGGATCCGGTTGCCTTTCTGCGGTGGAGGA | 1480
CTCAGGAATGCGGAAGTGCTCTGTGGGCACCCACCA | 1560
TGGGGCCCGGAAGCGCTGGCGCCTTGCGGCCAGAAG | 952
GAAAACTAAGCAGGATGTGGTCTCGGCTGGAGCCTG | 2020
ACACCGGAAGCCCAACAGCATGCCGAGTAACCACCC | 1310
CCCTGCCATTTCCTGCCCAATACCGCGTATGCAACT | 4240
CACCGACCGGAAGGGCCCCAAGGATCCCCGCAGCAG | 1380
GGAACAGGAAAAGCCTCCGGCAGCCCCTGCGGGCGG | 920
GGCCGACGGGAAGTGTAGTCCGGCCTGCGGTCCGGG | 1050
GTCTTACTTCCTGTCCCCGCCCACCGCGACTGTCTT | 3600
CTGTTTCCTGCCTTTGCTGTCTGTGACCGCATCAGT | 2840
GAGCGCCCACTTCCTGTTTACCACCCAGCCTCTTCG | 7590
AATGCCGGATATTGGTTCTGGTAAGCCACAAAAAAG | 1390
AATCCACCGGAAACACTTAGACGCCGCAACCCCAGT | 1590
GTGGCTATGGGAAGTGGGGTGCGGTTTCTGCCGGGG | 1670

Sequence | RUNX1 binding intensity
GCTTCTGAGGAAGTGCGTTCTGTGGGTAGGTGGAGT | 918
GGGCAGCAGCAGACCGGAAACCACAGCCGACTAAGA | 3330
AAACAGGAAATCACAGCAGCGTTGCGGAGTGGAGCA | 883
GGGCTATTGTTTCCTCCCCCATGTGACCACAGCCTC | 1290
CCGCTTCCGGCCTTCGCCCGGCTTACCCGCGTCGCA | 2920
TTGAGGGGAAGGGGAGGAAGTGGTCATTGGAACTTG | 990
GCCTGAAGGACTTCCGGGAACCGCAAAGCACGGTGT | 3430
GTATGGGAAGTGATCTGGCTGCAAACCGCAAGAGAG | 7290
ACACCCCAGGCAGGATGTGGTAGGGGTTGCCCCAGA | 2080
TGGCTTTGCAGAAGGAAGCTGTGGTTTCTGGTCTTC | 1010
TTGTCACGTCCGGCACGCCGCGAACCGCAAGGAACC | 2720
ACTTGACTTCCTGTGGGGTGTGTGGTGTCTGCACTT | 2010
TGGGAACTTCCTGTGGAGGAGTGCATTGTGGGACTT | 1630
CAGGCCTTTCCTGCTATCGTTTGTGGTTTGAGCAGT | 3830
ACTGCTTGATTTTCAGGAAGTGGTAAAGTGGCAGGT | 957
GCGGAGCGAGCGGCCGGATGCGGTCACCATAGAGAC | 8090
ACCATAAGGACCGGAAGCAGAGACCACACTGGTGCT | 1440
AAAACAAGGACTTCCGCCTCCCTGCGGTCCCTCCCC | 1880
CAGCAAAAGGCAGGATGTGGTTAAAACTGTGCTCTG | 17100
GCTAAGGTGAAAGGAAGTGGGTTTTGTCTTTTTTTT | 1340
